Measurements published in PubChem BioAssay (NCI).
This is part of a sample that, as a whole, favours compounds with a hit. Of some 83,000 tested, about 20% had one in any assay.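 Growth was measured after 48 h exposure to one concentration of compound in 96-well plates. Values under 10 count as active.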 Activity calls are given as the source filed them.

Assays:
Assay in all cases: NCI-60 one-dose screen, 48 h (100 = growth as untreated, 0 = no growth, -100 = all killed)
Conditions in all cases: 10 µM unless noted
SR leukemia = system: SR leukemia
RPMI-8226 leukemia = system: RPMI-8226 leukemia
OVCAR-8 ovarian = system: OVCAR-8 ovarian
OVCAR-5 ovarian = system: OVCAR-5 ovarian
OVCAR-4 ovarian = system: OVCAR-4 ovarian
SK-OV-3 ovarian = system: SK-OV-3 ovarian
IGROV1 ovarian = system: IGROV1 ovarian
OVCAR-3 ovarian = system: OVCAR-3 ovarian
HS 578T breast = system: HS 578T breast
NCI/ADR-RES ovarian = system: NCI/ADR-RES ovarian

Measured: growth

Oc1ccc(N=Nc2ccc(N=Nc3ccccc3)cc2)cc1
inactive: SR leukemia 43.1% | RPMI-8226 leukemia 24.8% | OVCAR-8 ovarian 23.1% | OVCAR-5 ovarian 79.3% | OVCAR-4 ovarian 76% | SK-OV-3 ovarian 42.6% | IGROV1 ovarian 53.6% | OVCAR-3 ovarian 18.3% | HS 578T breast 91.8% | NCI/ADR-RES ovarian 43.4%

COc1ccc2c(c1)/C(=C/c1c(-c3cc(OC)c(OC)c(OC)c3)nc3sccn13)C(=O)N2
inactive: RPMI-8226 leukemia 60.7% | OVCAR-8 ovarian 105% | OVCAR-5 ovarian 85.2% | OVCAR-4 ovarian 95.8% | SK-OV-3 ovarian 106% | IGROV1 ovarian 29.2% | OVCAR-3 ovarian 99.5% | HS 578T breast 85.7% | NCI/ADR-RES ovarian 98.9%
active: SR leukemia -41.1%

CC(=O)OCC1O[C@@H](OC(C)=O)[C@@H](NC(=O)NS(=O)(=O)c2ccccc2)C(OC(C)=O)[C@@H]1OC(C)=O (stereo not given in full)
inactive: SR leukemia 88.9% | RPMI-8226 leukemia 107% | OVCAR-8 ovarian 113% | OVCAR-5 ovarian 108% | OVCAR-4 ovarian 109% | SK-OV-3 ovarian 113% | IGROV1 ovarian 108% | OVCAR-3 ovarian 110% | HS 578T breast 109% | NCI/ADR-RES ovarian 113%

C=CC1CN2CCC1CC2C(O)c1ccnc2ccc(OC)cc12 (stereo not given)
active: IGROV1 ovarian -5.34%
inactive: SR leukemia 113% | RPMI-8226 leukemia 108% | OVCAR-8 ovarian 88.4% | OVCAR-5 ovarian 93.1% | OVCAR-4 ovarian 102% | SK-OV-3 ovarian 93.9% | OVCAR-3 ovarian 105% | HS 578T breast 99.9% | NCI/ADR-RES ovarian 107%

CC(O)CN(CC(C)O)N(CC(C)O)CC(C)O (stereo not given)
inactive: SR leukemia 94.2% | RPMI-8226 leukemia 98.9% | OVCAR-8 ovarian 97.9% | OVCAR-5 ovarian 101% | OVCAR-4 ovarian 98.2% | SK-OV-3 ovarian 109% | IGROV1 ovarian 113% | OVCAR-3 ovarian 109% | HS 578T breast 108% | NCI/ADR-RES ovarian 106%

O=C(c1ccccc1)c1ccccc1-c1ccccc1
inactive: SR leukemia 19.2% | RPMI-8226 leukemia 13.6% | OVCAR-8 ovarian 36.7% | OVCAR-5 ovarian 52.6% | OVCAR-4 ovarian 83.3% | SK-OV-3 ovarian 23.5% | IGROV1 ovarian 41.7% | OVCAR-3 ovarian 13.3%
active: HS 578T breast -6.36% | NCI/ADR-RES ovarian -23.7%

Nc1nc2c(c3ncncc13)C(c1cccc(C(F)(F)F)c1)Cc1ncncc1-2 (stereo not given)
active: OVCAR-3 ovarian 2.43%
inactive: SR leukemia 32.9% | RPMI-8226 leukemia 26.8% | OVCAR-8 ovarian 57.6% | OVCAR-5 ovarian 77.4% | OVCAR-4 ovarian 39.8% | SK-OV-3 ovarian 32.9% | IGROV1 ovarian 54.4% | HS 578T breast 18.2% | NCI/ADR-RES ovarian 15.3%

COc1ccc(/C=C/C(=O)/C=C/c2cc3ccccc3[nH]c2=O)cc1
active: SR leukemia -2.08% | RPMI-8226 leukemia -22% | OVCAR-8 ovarian -11.8%
inactive: OVCAR-5 ovarian 125% | OVCAR-4 ovarian 74.5% | SK-OV-3 ovarian 88.8% | IGROV1 ovarian 130% | OVCAR-3 ovarian 32% | HS 578T breast 102% | NCI/ADR-RES ovarian 92.5%

CC(C)(C)c1ccc(OCCOC(=O)CBr)cc1
inactive: SR leukemia 44.7% | RPMI-8226 leukemia 88.2% | OVCAR-8 ovarian 83.8% | OVCAR-5 ovarian 104% | OVCAR-4 ovarian 98.8% | SK-OV-3 ovarian 104% | OVCAR-3 ovarian 101% | HS 578T breast 108% | NCI/ADR-RES ovarian 108%
active: IGROV1 ovarian 2.57%

COc1cc(-c2nn(-c3ccc(NC(=O)Nc4ccc(Cl)c(Cl)c4)cc3)cc2-c2ccncc2)ccc1Cl
active: SR leukemia 6.61% | RPMI-8226 leukemia -15.3% | HS 578T breast -26.9%
inactive: OVCAR-8 ovarian 29.1% | OVCAR-5 ovarian 72.8% | OVCAR-4 ovarian 36.7% | SK-OV-3 ovarian 62.8% | IGROV1 ovarian 36.9% | OVCAR-3 ovarian 24.1% | NCI/ADR-RES ovarian 16.1%

CCCCCCCCCCCCCCCCNC(=O)Nc1ccc(C)c(NC(=O)NCCCCCCCCCCCCCCCC)c1
inactive: SR leukemia 104% | RPMI-8226 leukemia 99.2% | OVCAR-8 ovarian 105% | OVCAR-5 ovarian 109% | OVCAR-4 ovarian 108% | SK-OV-3 ovarian 105% | IGROV1 ovarian 107% | OVCAR-3 ovarian 109% | HS 578T breast 95.1% | NCI/ADR-RES ovarian 112%

O=C(/C=C/c1c[nH]c2ccccc12)c1cc2ccccc2o1
inactive: SR leukemia 41.1% | RPMI-8226 leukemia 60.1% | OVCAR-8 ovarian 99.3% | OVCAR-5 ovarian 101% | OVCAR-4 ovarian 101% | SK-OV-3 ovarian 103% | IGROV1 ovarian 88.2% | OVCAR-3 ovarian 93.3% | HS 578T breast 100% | NCI/ADR-RES ovarian 99.9%

c1cc[c]([Bi]([c]2ccccc2)[c]2ccccc2)cc1
inactive: SR leukemia 102% | RPMI-8226 leukemia 91% | OVCAR-8 ovarian 101% | OVCAR-5 ovarian 99.3% | OVCAR-4 ovarian 89.3% | SK-OV-3 ovarian 111% | IGROV1 ovarian 107% | OVCAR-3 ovarian 105% | HS 578T breast 100% | NCI/ADR-RES ovarian 98%

CCOC(=O)CCCCCCCCC(=O)OCC
inactive: SR leukemia 106% | RPMI-8226 leukemia 108% | OVCAR-8 ovarian 106% | OVCAR-5 ovarian 112% | OVCAR-4 ovarian 111% | SK-OV-3 ovarian 106% | IGROV1 ovarian 105% | OVCAR-3 ovarian 106% | HS 578T breast 110% | NCI/ADR-RES ovarian 101%

COc1ccc(C2C3(C#N)C(N)=NC(=C(C#N)C#N)C23C#N)cc1OC (stereo not given)
inactive: SR leukemia 83.6% | RPMI-8226 leukemia 117% | OVCAR-8 ovarian 106% | OVCAR-5 ovarian 93.3% | OVCAR-4 ovarian 110% | SK-OV-3 ovarian 109% | IGROV1 ovarian 113% | OVCAR-3 ovarian 109% | HS 578T breast 96.5% | NCI/ADR-RES ovarian 114%

COc1ccc(-c2nc(SCC(C)C)nc(Nc3ccccc3)c2C#N)cc1
active: OVCAR-4 ovarian -12.2%
inactive: SR leukemia 48.9% | RPMI-8226 leukemia 87.6% | OVCAR-8 ovarian 74.4% | OVCAR-5 ovarian 103% | SK-OV-3 ovarian 97.6% | IGROV1 ovarian 74.7% | OVCAR-3 ovarian 46.2% | HS 578T breast 72.7% | NCI/ADR-RES ovarian 85.9%

Cc1cc2c(-c3nc4ccccc4[nH]3)c(O)c(O)cc2c(O)c1-c1c(C)cc2c(-c3nc4ccccc4[nH]3)c(O)c(O)cc2c1O
inactive: OVCAR-5 ovarian 26.2% | IGROV1 ovarian 12.7% | OVCAR-3 ovarian 20.6%
active: SR leukemia 6% | RPMI-8226 leukemia 9.72% | OVCAR-8 ovarian -6.85% | OVCAR-4 ovarian 6.83% | SK-OV-3 ovarian -35.6% | HS 578T breast 4.85% | NCI/ADR-RES ovarian -12.6%

COc1cc(-c2cc3cnccc3c3nc(N)c4ccncc4c23)cc(OC)c1OC
inactive: SR leukemia 17% | OVCAR-8 ovarian 41.4% | OVCAR-5 ovarian 68.7% | OVCAR-4 ovarian 73.5% | SK-OV-3 ovarian 57.5% | IGROV1 ovarian 15% | OVCAR-3 ovarian 48.8% | HS 578T breast 10.1% | NCI/ADR-RES ovarian 30.7%
active: RPMI-8226 leukemia 8.28%

COc1ccc(/C=C2\CCCC3=C2N=C2SC=NN2C3c2ccc(OC)c(OC)c2)cc1OC (stereo not given)
inactive: SR leukemia 34.3% | OVCAR-5 ovarian 59.7% | OVCAR-4 ovarian 49.1% | SK-OV-3 ovarian 81.9% | IGROV1 ovarian 47.8% | OVCAR-3 ovarian 37.8% | HS 578T breast 86.4% | NCI/ADR-RES ovarian 21.4%
active: RPMI-8226 leukemia -14.8% | OVCAR-8 ovarian 9.01%

COc1ccc2cn3c4ccc(O)cc4[nH]c(=O)c3c2c1
inactive: SR leukemia 16.1% | RPMI-8226 leukemia 13.2% | OVCAR-8 ovarian 12.7% | OVCAR-5 ovarian 21% | IGROV1 ovarian 17.6%
active: OVCAR-4 ovarian -2.67% | SK-OV-3 ovarian -1.15% | OVCAR-3 ovarian -7.15% | HS 578T breast -22.4% | NCI/ADR-RES ovarian -39%

CCCCCCNC(=O)Oc1ccc(/C(=C(/C)Cc2ccc(OC)cc2)c2ccc(OCCN3CCCCC3)cc2)cc1
active: SR leukemia -0.659%
inactive: RPMI-8226 leukemia 76.5% | OVCAR-8 ovarian 81.2% | OVCAR-5 ovarian 90.5% | OVCAR-4 ovarian 81% | SK-OV-3 ovarian 88.8% | IGROV1 ovarian 95.1% | OVCAR-3 ovarian 93.9% | HS 578T breast 80% | NCI/ADR-RES ovarian 86.3%

COc1cc(-c2c3c(cn2CCN2CCCCC2)-c2oncc2CC3)cc(OC)c1OC
inactive: SR leukemia 92.5% | RPMI-8226 leukemia 108% | OVCAR-8 ovarian 101% | OVCAR-5 ovarian 85.3% | OVCAR-4 ovarian 100% | SK-OV-3 ovarian 93.7% | IGROV1 ovarian 104% | OVCAR-3 ovarian 113% | HS 578T breast 99.3% | NCI/ADR-RES ovarian 97.3%

CCOC(=O)NNc1[nH]c(-c2ccc(OC)cc2)cc1C#N
inactive: RPMI-8226 leukemia 91.2% | OVCAR-8 ovarian 99.5% | OVCAR-5 ovarian 87.7% | OVCAR-4 ovarian 153% | SK-OV-3 ovarian 111% | IGROV1 ovarian 57.5% | OVCAR-3 ovarian 107% | HS 578T breast 96.3% | NCI/ADR-RES ovarian 88.9%
active: SR leukemia -2.04%

CCCCCCCCCCCCOC(=N)N(C)C
inactive: SR leukemia 82.4% | RPMI-8226 leukemia 99.7% | OVCAR-8 ovarian 98.9% | OVCAR-5 ovarian 99.4% | OVCAR-4 ovarian 117% | SK-OV-3 ovarian 97.3% | IGROV1 ovarian 106% | OVCAR-3 ovarian 92.6% | HS 578T breast 97.1% | NCI/ADR-RES ovarian 102%

CC(O)c1cc[cH-]c1.[Fe+2].c1cc[cH-]c1 (stereo not given)
inactive: SR leukemia 90.2% | RPMI-8226 leukemia 102% | OVCAR-8 ovarian 100% | OVCAR-5 ovarian 100% | OVCAR-4 ovarian 114% | SK-OV-3 ovarian 99.6% | IGROV1 ovarian 106% | OVCAR-3 ovarian 108% | HS 578T breast 104% | NCI/ADR-RES ovarian 102%

CCC(CCCN1C(=O)c2ccccc2C1=O)Nc1cc(OC)cc2cccnc12 (stereo not given)
active: IGROV1 ovarian -7.61%
inactive: SR leukemia 73.5% | RPMI-8226 leukemia 102% | OVCAR-8 ovarian 96.1% | OVCAR-5 ovarian 89.6% | OVCAR-4 ovarian 39.9% | SK-OV-3 ovarian 107% | OVCAR-3 ovarian 106% | HS 578T breast 84.5% | NCI/ADR-RES ovarian 99.5%

Nc1cc(N)c2nc(NCCc3ccc(Cl)c(Cl)c3)cnc2c1
active: SR leukemia -69.7% | RPMI-8226 leukemia -48.9% | OVCAR-4 ovarian -96.7% | OVCAR-3 ovarian -43.4%
inactive: OVCAR-8 ovarian 32.6% | OVCAR-5 ovarian 31% | SK-OV-3 ovarian 88.8% | IGROV1 ovarian 21.3% | HS 578T breast 62.1% | NCI/ADR-RES ovarian 89.6%

COc1ccc(C(O)(c2ccccc2)C(C(=O)O)c2ccccc2)cc1 (stereo not given)
inactive: SR leukemia 103% | RPMI-8226 leukemia 95.5% | OVCAR-8 ovarian 107% | OVCAR-5 ovarian 102% | OVCAR-4 ovarian 98% | SK-OV-3 ovarian 102% | IGROV1 ovarian 104% | OVCAR-3 ovarian 114% | HS 578T breast 114% | NCI/ADR-RES ovarian 108%
